From PMC11062922 (Nature Chemical Biology, 2023)
Like-named read-outs stand apart in the source and are kept apart here.

Test system: PAK4
Details: read-out: apparent Kd, n = 1

Substance: Lestaurtinib
- potency estimated from few doses (compound concentrations:100 nM and 1000 nM (sheet 'Lestaurtinib' of Supplementary Table 1),run:Lestaurtinib_02364_R2,Plate:MR002): 0.0329 µM
- potency estimated from few doses (compound concentrations:100 nM and 1000 nM (sheet 'Lestaurtinib' of Supplementary Table 1),run:Lestaurtinib_02364_R3,Plate:MR002): 0.0351 µM
- potency estimated from few doses (compound concentrations:100 nM and 1000 nM (sheet 'Lestaurtinib' of Supplementary Table 1),run:Lestaurtinib_02367_R1,Plate:MR003): 0.0297 µM
- potency estimated from few doses (compound concentrations:100 nM and 1000 nM (sheet 'Lestaurtinib' of Supplementary Table 1),run:Lestaurtinib_02367_R2,Plate:MR003): 0.0336 µM
- potency estimated from few doses (compound concentrations:100 nM and 1000 nM (sheet 'Lestaurtinib' of Supplementary Table 1),run:Lestaurtinib_02367_R3,Plate:MR003): 0.0358 µM
- potency estimated from few doses (compound concentrations:100 nM and 1000 nM (sheet 'Lestaurtinib' of Supplementary Table 1),run:Lestaurtinib_02381_R1,Plate:MR004): 0.031 µM
- potency estimated from few doses (compound concentrations:100 nM and 1000 nM (sheet 'Lestaurtinib' of Supplementary Table 1),run:Lestaurtinib_02381_R3,Plate:MR004): 0.03 µM
- potency estimated from few doses (compound concentrations:100 nM and 1000 nM (sheet 'Lestaurtinib' of Supplementary Table 1),run:Lestaurtinib_02407_R2,Plate:MR005): 0.0286 µM
- potency estimated from few doses (compound concentrations:100 nM and 1000 nM (sheet 'Lestaurtinib' of Supplementary Table 1),run:Lestaurtinib_02407_R3,Plate:MR005): 0.0345 µM
- potency estimated from few doses (compound concentrations:100 nM and 1000 nM (sheet 'Lestaurtinib' of Supplementary Table 1),run:Lestaurtinib_02422_R1,Plate:MR006): 0.0442 µM
- potency estimated from few doses (compound concentrations:100 nM and 1000 nM (sheet 'Lestaurtinib' of Supplementary Table 1),run:Lestaurtinib_02422_R2,Plate:MR006): 0.0202 µM
- potency estimated from few doses (compound concentrations:100 nM and 1000 nM (sheet 'Lestaurtinib' of Supplementary Table 1),run:Lestaurtinib_02438_R2,Plate:MR008): 0.0306 µM
- potency estimated from few doses (compound concentrations:100 nM and 1000 nM (sheet 'Lestaurtinib' of Supplementary Table 1),run:Lestaurtinib_02443_R2,Plate:MR009): 0.0319 µM
- potency estimated from few doses (compound concentrations:100 nM and 1000 nM (sheet 'Lestaurtinib' of Supplementary Table 1),run:Lestaurtinib_02443_R3,Plate:MR009): 0.0332 µM
- potency estimated from few doses (compound concentrations:100 nM and 1000 nM (sheet 'Lestaurtinib' of Supplementary Table 1),run:Lestaurtinib_02482_R2,Plate:MR011): 0.0362 µM
- potency estimated from few doses (compound concentrations:100 nM and 1000 nM (sheet 'Lestaurtinib' of Supplementary Table 1),run:Lestaurtinib_02487_R2,Plate:MR012): 0.0386 µM
- potency estimated from few doses (compound concentrations:100 nM and 1000 nM (sheet 'Lestaurtinib' of Supplementary Table 1),run:Lestaurtinib_02487_R3,Plate:MR012): 0.0391 µM
- potency estimated from few doses (compound concentrations:100 nM and 1000 nM (sheet 'Lestaurtinib' of Supplementary Table 1),run:Lestaurtinib_02496_R1,Plate:MR013): 0.033 µM
- potency estimated from few doses (compound concentrations:100 nM and 1000 nM (sheet 'Lestaurtinib' of Supplementary Table 1),run:Lestaurtinib_02496_R2,Plate:MR013): 0.0306 µM
- potency estimated from few doses (compound concentrations:100 nM and 1000 nM (sheet 'Lestaurtinib' of Supplementary Table 1),run:Lestaurtinib_02496_R3,Plate:MR013): 0.0354 µM
- potency estimated from few doses (compound concentrations:100 nM and 1000 nM (sheet 'Lestaurtinib' of Supplementary Table 1),run:Lestaurtinib_02566_R1,Plate:MR014): 0.0279 µM
- potency estimated from few doses (compound concentrations:100 nM and 1000 nM (sheet 'Lestaurtinib' of Supplementary Table 1),run:Lestaurtinib_02566_R2,Plate:MR014): 0.031 µM
- potency estimated from few doses (compound concentrations:100 nM and 1000 nM (sheet 'Lestaurtinib' of Supplementary Table 1),run:Lestaurtinib_02566_R3,Plate:MR014): 0.0382 µM
- potency estimated from few doses (compound concentrations:100 nM and 1000 nM (sheet 'Lestaurtinib' of Supplementary Table 1),run:Lestaurtinib_02572_R1,Plate:MR015): 0.0261 µM
- potency estimated from few doses (compound concentrations:100 nM and 1000 nM (sheet 'Lestaurtinib' of Supplementary Table 1),run:Lestaurtinib_02572_R2,Plate:MR015): 0.0379 µM
- potency estimated from few doses (compound concentrations:100 nM and 1000 nM (sheet 'Lestaurtinib' of Supplementary Table 1),run:Lestaurtinib_02584_R2,Plate:MR017): 0.0274 µM
- potency estimated from few doses (compound concentrations:100 nM and 1000 nM (sheet 'Lestaurtinib' of Supplementary Table 1),run:Lestaurtinib_02601_R1,Plate:MR018): 0.0329 µM
- potency estimated from few doses (compound concentrations:100 nM and 1000 nM (sheet 'Lestaurtinib' of Supplementary Table 1),run:Lestaurtinib_02601_R2,Plate:MR018): 0.0365 µM
- potency estimated from few doses (compound concentrations:100 nM and 1000 nM (sheet 'Lestaurtinib' of Supplementary Table 1),run:Lestaurtinib_02601_R3,Plate:MR018): 0.0323 µM
- potency estimated from few doses (compound concentrations:100 nM and 1000 nM (sheet 'Lestaurtinib' of Supplementary Table 1),run:Lestaurtinib_02606_R1,Plate:MR019): 0.0354 µM
- potency estimated from few doses (compound concentrations:100 nM and 1000 nM (sheet 'Lestaurtinib' of Supplementary Table 1),run:Lestaurtinib_02606_R3,Plate:MR019): 0.0356 µM
- potency estimated from few doses (compound concentrations:100 nM and 1000 nM (sheet 'Lestaurtinib' of Supplementary Table 1),run:Lestaurtinib_02624_R1,Plate:MR020): 0.0261 µM
- potency estimated from few doses (compound concentrations:100 nM and 1000 nM (sheet 'Lestaurtinib' of Supplementary Table 1),run:Lestaurtinib_02624_R2,Plate:MR020): 0.031 µM
- potency estimated from few doses (compound concentrations:100 nM and 1000 nM (sheet 'Lestaurtinib' of Supplementary Table 1),run:Lestaurtinib_02724_R1,Plate:MR021): 0.0329 µM
- potency estimated from few doses (compound concentrations:100 nM and 1000 nM (sheet 'Lestaurtinib' of Supplementary Table 1),run:Lestaurtinib_02724_R3,Plate:MR021): 0.033 µM
- potency estimated from few doses (compound concentrations:100 nM and 1000 nM (sheet 'Lestaurtinib' of Supplementary Table 1),run:Lestaurtinib_02741_R1,Plate:MR023): 0.0386 µM
- potency estimated from few doses (compound concentrations:100 nM and 1000 nM (sheet 'Lestaurtinib' of Supplementary Table 1),run:Lestaurtinib_02741_R2,Plate:MR023): 0.0394 µM
- potency estimated from few doses (compound concentrations:100 nM and 1000 nM (sheet 'Lestaurtinib' of Supplementary Table 1),run:Lestaurtinib_02741_R3,Plate:MR023): 0.0356 µM
- potency estimated from few doses (compound concentrations:100 nM and 1000 nM (sheet 'Lestaurtinib' of Supplementary Table 1),run:Lestaurtinib_02748_R1,Plate:MR024): 0.0304 µM
- potency estimated from few doses (compound concentrations:100 nM and 1000 nM (sheet 'Lestaurtinib' of Supplementary Table 1),run:Lestaurtinib_02765_R1,Plate:MR026): 0.0298 µM
- potency estimated from few doses (compound concentrations:100 nM and 1000 nM (sheet 'Lestaurtinib' of Supplementary Table 1),run:Lestaurtinib_02765_R2,Plate:MR026): 0.0365 µM
- potency estimated from few doses (compound concentrations:100 nM and 1000 nM (sheet 'Lestaurtinib' of Supplementary Table 1),run:Lestaurtinib_02765_R3,Plate:MR026): 0.0365 µM
- potency estimated from few doses (compound concentrations:100 nM and 1000 nM (sheet 'Lestaurtinib' of Supplementary Table 1),run:Lestaurtinib_02766_R1,Plate:MR027): 0.0278 µM
